Values joined by “and” are separate entries in the source; they are usually repeats but may differ in a detail not shown here. Equal values may be shown once.
assay: sensitizers of A549 cells to miR-34 induction, primary screen, imaging, A549 dox-inducible miR-34, nuclei and caspase counts (AID 1347080); conditions: A549 miR-34 inducible, Hoechst nuclei count, 48 h; measured here: relative caspase fold change +Dox/-Dox; note: test concentration not given here

SMILES	fold change
N=C(N)SCCC[C@H](N)C(=O)O	0.775
CC/C=C\C/C=C\C/C=C\C/C=C\CCCCC(=O)O	0.773
CCCCC(C)(C)[C@H](O)/C=C/[C@@H]1[C@@H](C/C=C\CCCC(=O)O)[C@@H](O)C[C@H]1O	1.24
CCCCC(C)(O)C/C=C/[C@H]1[C@H](O)CC(=O)[C@H]1CCCCCCC(=O)OC (stereo not given in full)	1.88
N[C@@H](Cc1ccc(O)c([N+](=O)[O-])c1)C(=O)O	1.05
O=C(O)CCC/C=C\C[C@H]1[C@@H](/C=C/[C@@H](O)CCc2ccccc2)[C@H](O)C[C@@H]1O	0.837
O=C(O)CCC/C=C\C[C@H]1C(=O)C[C@@H](O)[C@@H]1/C=C/[C@@H](O)Cc1ccccc1	1.05
CCCCC/C=C\C/C=C\CCCCCCCC(=O)OCC(COC(=O)CCCCCCCCCCCCCCC)OC(=O)CCCCCCC/C=C\CCCCCCCC (stereo not given)	0.903
O=C(O)CCC/C=C\C[C@@H]1[C@@H](/C=C/[C@@H](O)C2Cc3ccccc3C2)[C@@H](F)C[C@@H]1O	2.11
CCCCC[C@](C)(O)/C=C/[C@@H]1[C@@H](C/C=C\CCCC(=O)O)[C@@H](O)C[C@H]1O	1.48
OC[C@H]1NC[C@H](O)[C@@H](O)[C@@H]1O	0.787
CCCCCCCCCCCCC/C=C/[C@@H](O)[C@H](COP(=O)(O)O)NC(=O)CCCCCCC	0.912
O=C(O)CCC/C=C\C[C@H]1C(=O)C=C[C@@H]1CC[C@@H](O)CCc1ccccc1	1.2
CN(C)CCCCCCOc1ccc(-n2ccnc2)cc1	0.915 and 0.806
CCCCC[C@H](O)/C=C/[C@H]1OC(O)C[C@H](O)[C@@H]1CCCCCCC(=O)O (stereo not given in full)	1.26
CCOc1c2c(c(OCC)c3ccccc13)C(=O)N(c1ccc(CC(=O)NS(=O)(=O)c3ccccc3)cc1)C2	1.11
CCCCCCCCCCOc1ccc(OCC(=O)Cn2cc(C(=O)OC)c3cc(C(=O)O)ccc32)cc1	0.386
CCCCC(C)(C)[C@H](O)/C=C/[C@H]1C=CC(=O)[C@@H]1C/C=C\CCCC(=O)O	1.18
CCCCC/C=C\C/C=C\C/C=C\C/C=C\CCCC(=O)S[C@H](COCCCCCCCCCCCCCCCC)COP(=O)([O-])OCC[N+](C)(C)C	0.9
CCCCC/C=C\C/C=C\C/C=C\C/C=C\CCCC(=O)OCC(O)CO (stereo not given)	0.738

SMILES	fold change
O=C(O)CCC/C=C\C[C@H]1[C@@H](/C=C/[C@@H](O)CCc2ccccc2)[C@H](O)C[C@H]1O	0.334
CCCCC[C@H](O)/C=C/[C@@H]1[C@@H](CCCCC(CC(=O)O)OC)[C@@H](O)C[C@H]1O (stereo not given in full)	1.3
CCCCC[C@H](O)/C=C/[C@H]1C=CC(=O)[C@H]1CCCCCCC(=O)O	1.97
CCCCC[C@H](O)/C=C/[C@@H]1[C@@H](C/C=C/CCCC(=O)O)[C@H](O)C[C@H]1O	1.55
CCCCC[C@H](O)/C=C/[C@@H]1[C@H]2CC(CCCCC(=O)O)O[C@H]2C[C@H]1O (stereo not given in full)	1.39
C[Se]CC[C@H](N)C(=O)O	0.907
CCCCC/C=C\C=C\C(O)CCCCCCCC(=O)OC[C@@H](COC(=O)CCCCCCC/C=C\C=C\C(O)CCCCC)OC(=O)CCCCCCC/C=C\C=C\C(O)CCCCC (stereo not given in full)	1.09
O=C(CCCCCc1ccccc1)c1nc2ncccc2o1	0.866
CCCCCCCCCCCCCCCC(=O)OC	0.98
CCCCC/C=C\C/C=C\CCCCCCCC(=O)OC(CO)CO	0.884
COC(=O)[C@H](Cc1ccccc1)NC(=O)/C=C/c1ccc(O)cc1	0.674
CCCCCC(=O)/C=C/C=O	1.61
O=C(O)CCC/C=C\C[C@@H]1[C@@H](CCC(=O)CCc2ccccc2)[C@H](O)C[C@@H]1O	1.4
O=P(O)(O)OC1[C@H](OP(=O)(O)O)[C@H](O)C(O)[C@H](O)[C@H]1OP(=O)(O)O (stereo not given in full)	1.1
CCCCCCCCCCCCCCCCCCCCCCCCCCCCCCO	0.745
O=C(O)CCC/C=C\C[C@@H]1[C@@H](CC[C@@H](O)CCc2cccc(C(F)(F)F)c2)[C@H](O)C[C@@H]1O	1.34
CC/C=C\C/C=C\C/C=C\CCCCCCCC(=O)OCC	0.639
CCCCCCCCCCCCCCCC(=O)OCC	0.575
NCc1cccc2ccncc12	0.524
C/C=C/C(=O)O[C@H](COCCCCCCCCCCCCCCCC)COP(=O)([O-])OCC[N+](C)(C)C	1.03

From PubChem BioAssay
